Test results from PubChem BioAssay AID1159580 (chemical genetic matrix, 2015).
In all, about 5,500 compounds went through this assay and about 2,000 (36%) were called active. Not shown: some 18% with an inconclusive outcome. Rule as the data show it: active = normalized growth mostly below about 0.91 (no sharp cut-off); inconclusive = no clear call, values can overlap the other calls; inactive = mostly above about 0.92. The list shows a part of the results.

Experiment: chemical genetic growth profiling, strain panel (AID 1159580);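 also: tested at 20 µM; growth read once vehicle control cultures reached saturation at 30 °C; 1 = growth at the plate median or of vehicle wells; lower values mean less growth of the strain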
Conditions: growth OD

Measured: normalized growth

C[C@]12CCC(=O)C=C1CCC1C2CC[C@@]2(C)C1CC[C@@H]2O (some centres not stated)
inactive: S. cerevisiae deletion strains, locus YJR075W, strain HOC1, active compounds read low 0.996 | S. cerevisiae deletion strains, locus YKL009W, strain mrt4, active compounds read low 0.957 | S. cerevisiae deletion strains, locus YKL068W, active compounds read low 1.03 | S. cerevisiae deletion strains, locus YKL085W, strain MDH1 (second series), active compounds read low 1.01 | S. cerevisiae deletion strains, locus YKL085W, strain MDH1, active compounds read low 1.01 | S. cerevisiae deletion strains, locus YKL160W, strain elf1, active compounds read low 0.994 | S. cerevisiae deletion strains, locus YKL190W, strain CNB1, active compounds read low 1.03 | S. cerevisiae deletion strains, locus YKR001C, strain vps1, active compounds read low 1.03 | S. cerevisiae deletion strains, locus YKR026C, strain gcn3, active compounds read low 1 | S. cerevisiae deletion strains, locus YKR091W, strain srl3, active compounds read low 0.991 | S. cerevisiae deletion strains, locus YLL001W, strain dnm1, active compounds read low 1 | S. cerevisiae deletion strains, locus YLL026W, active compounds read low 0.992 | S. cerevisiae deletion strains, locus YLL041C, strain sdh2, active compounds read low 0.99 | S. cerevisiae deletion strains, locus YLR027C, strain aat2, active compounds read low 1 | S. cerevisiae deletion strains, locus YLR039C, strain RIC1, active compounds read low 1.17 | S. cerevisiae deletion strains, locus YLR058C, strain SHM2, active compounds read low 1.02 | S. cerevisiae deletion strains, locus YLR102C, strain apc9, active compounds read low 1.03 | S. cerevisiae deletion strains, locus YLR113W, strain HOG1, active compounds read low 0.99 | S. cerevisiae deletion strains, locus YLR221C, strain rsa3, active compounds read low 0.988 | S. cerevisiae deletion strains, locus YLR258W, strain gsy2, active compounds read low 0.993 | S. cerevisiae deletion strains, locus YLR262C, strain YPT6 (second series), active compounds read low 0.98 | S. cerevisiae deletion strains, locus YLR262C, strain YPT6, active compounds read low 1.18 | S. cerevisiae deletion strains, locus YLR268W, strain sec22, active compounds read low 1.01 | S. cerevisiae deletion strains, locus YLR320W, strain mms22, active compounds read low 0.946 | S. cerevisiae deletion strains, locus YLR330W, strain CHS5, active compounds read low 1.02 | S. cerevisiae deletion strains, locus YLR342W, strain FKS1 (second series), active compounds read low 0.983 | S. cerevisiae deletion strains, locus YLR342W, strain FKS1, active compounds read low 0.985 | S. cerevisiae deletion strains, locus YLR357W, strain rsc2, active compounds read low 1.02 | S. cerevisiae deletion strains, locus YLR370C, strain arc18, active compounds read low 0.988 | S. cerevisiae deletion strains, locus YLR371W, strain rom2, active compounds read low 1.02 | S. cerevisiae deletion strains, locus YLR384C, strain iki3, active compounds read low 1 | S. cerevisiae deletion strains, locus YLR418C, strain cdc73, active compounds read low 1.02 | S. cerevisiae deletion strains, locus YML016C, strain PPZ1, active compounds read low 1.02 | S. cerevisiae deletion strains, locus YML032C, strain rad52, active compounds read low 1.02 | S. cerevisiae deletion strains, locus YML120C, strain ndi1, active compounds read low 0.981 | S. cerevisiae deletion strains, locus YML124C, strain tub3, active compounds read low 1.03 | S. cerevisiae deletion strains, locus YMR058W, strain fet3, active compounds read low 0.993 | S. cerevisiae deletion strains, locus YMR078C, strain ctf18, active compounds read low 1.03 | S. cerevisiae deletion strains, locus YMR125W, strain sto1, active compounds read low 0.99 | S. cerevisiae deletion strains, locus YMR129W, active compounds read low 0.993 | S. cerevisiae deletion strains, locus YMR205C, strain PFK2, active compounds read low 0.936 | S. cerevisiae deletion strains, locus YMR223W, strain ubp8, active compounds read low 1.01 | S. cerevisiae deletion strains, locus YMR231W, strain pep5, active compounds read low 0.999 | S. cerevisiae deletion strains, locus YMR263W, strain SAP30, active compounds read low 1.04 | S. cerevisiae deletion strains, locus YMR307W, strain GAS1, active compounds read low 1.23 | S. cerevisiae deletion strains, locus YNL067W, strain RPL9B, active compounds read low 0.993 | S. cerevisiae deletion strains, locus YNL071W, strain lat1, active compounds read low 0.976 | S. cerevisiae deletion strains, locus YNL128W, strain TEP1, active compounds read low 1.02 | S. cerevisiae deletion strains, locus YNL153C, strain GIM3, active compounds read low 1.02 | S. cerevisiae deletion strains, locus YNL183C, strain NPR1, active compounds read low 0.988 | S. cerevisiae deletion strains, locus YNL209W, strain ssb2, active compounds read low 1.01 | S. cerevisiae deletion strains, locus YNL233W, strain BNI4, active compounds read low 1.04 | S. cerevisiae deletion strains, locus YNL248C, strain rpa49, active compounds read low 1 | S. cerevisiae deletion strains, locus YNL250W, strain rad50, active compounds read low 1.05 | S. cerevisiae deletion strains, locus YNL271C, strain bni1, active compounds read low 1.02 | S. cerevisiae deletion strains, locus YNL298W, strain CLA4, active compounds read low 1 | S. cerevisiae deletion strains, locus YNL307C, strain MCK1, active compounds read low 0.989 | S. cerevisiae deletion strains, locus YNL322C, strain KRE1 (second series), active compounds read low 0.993 | S. cerevisiae deletion strains, locus YNL322C, strain KRE1, active compounds read low 1.02 | S. cerevisiae deletion strains, locus YNR049C, strain mso1, active compounds read low 0.982 | S. cerevisiae deletion strains, locus YNR052C, strain pop2, active compounds read low 0.989 | S. cerevisiae deletion strains, locus YOL006C, strain TOP1, active compounds read low 0.971 | S. cerevisiae deletion strains, locus YOL012C, strain htz1 1.89 | S. cerevisiae deletion strains, locus YOL147C, strain pex11, active compounds read low 1.03 | S. cerevisiae deletion strains, locus YOR001W, strain rrp6, active compounds read low 0.995 | S. cerevisiae deletion strains, locus YOR061W, strain CKA2, active compounds read low 1.02 | S. cerevisiae deletion strains, locus YOR069W, strain VPS5, active compounds read low 1.01 | S. cerevisiae deletion strains, locus YOR070C, strain gyp1, active compounds read low 0.988 | S. cerevisiae deletion strains, locus YOR080W, strain dia2, active compounds read low 0.983 | S. cerevisiae deletion strains, locus YOR083W, strain WHI5, active compounds read low 0.983 | S. cerevisiae deletion strains, locus YOR106W, strain vam3, active compounds read low 0.96 | S. cerevisiae deletion strains, locus YOR136W, strain idh2, active compounds read low 1.04 | S. cerevisiae deletion strains, locus YOR144C, strain elg1, active compounds read low 1.03 | S. cerevisiae deletion strains, locus YOR184W, strain ser1, active compounds read low 0.98 | S. cerevisiae deletion strains, locus YOR231W, strain MKK1, active compounds read low 0.99 | S. cerevisiae deletion strains, locus YOR265W, strain rbl2, active compounds read low 0.989 | S. cerevisiae deletion strains, locus YOR270C, strain vph1, active compounds read low 0.936 | S. cerevisiae deletion strains, locus YOR290C, strain snf2, active compounds read low 0.967 | S. cerevisiae deletion strains, locus YOR316C, strain cot1, active compounds read low 1.03 | S. cerevisiae deletion strains, locus YPL051W, strain arl3, active compounds read low 1 | S. cerevisiae deletion strains, locus YPL055C, strain LGE1, active compounds read low 1.07 | S. cerevisiae deletion strains, locus YPL078C, strain atp4, active compounds read low 0.997 | S. cerevisiae deletion strains, locus YPL106C, strain sse1, active compounds read low 1.05 | S. cerevisiae deletion strains, locus YPL240C, strain hsp82, active compounds read low 0.978 | S. cerevisiae deletion strains, locus YPL241C, strain CIN2, active compounds read low 1.03 | S. cerevisiae deletion strains, locus YPL256C, strain CLN2, active compounds read low 1.06 | S. cerevisiae deletion strains, locus YPR119W, strain clb2, active compounds read low 1.02 | S. cerevisiae deletion strains, locus YPR141C, strain kar3, active compounds read low 1.04 | S. cerevisiae deletion strains, locus YPR163C, strain tif3, active compounds read low 1.04 | S. cerevisiae deletion strains, locus YPR167C, strain met16, active compounds read low 1.03 | S. cerevisiae deletion strains, strain wtn01, active compounds read low 0.989 | S. cerevisiae strains, strain wild type, active compounds read low 1.01
